According to ChEMBL document CHEMBL3433997, “St. Jude Leishmania screening dataset” (2016):

Legend:
Type in all cases: functional
[1] = target: Solute carrier family 2, facilitated glucose transporter member 1 (Homo sapiens) (UniProt P11166); assay: ST_JUDE_LEISH: Cytotoxicity at 2uM final concentration against transgenic Leishmania Mexicana promastigotes LmGLUT1 that are glucose transport deficient and complemented with the human glucose transporter GLUT1. Activity is measured by DNA content using SYBR green in vitro
[2] = target: Hexose transporter 1 (Plasmodium falciparum) (UniProt O97467); assay: ST_JUDE_LEISH: Cytotoxicity at 2uM final concentration against transgenic Leishmania Mexicana promastigotes LmPfHT that are glucose transport deficient and complemented with the Plasmodium falciparum hexose transporter. Activity is measured by DNA content using SYBR green in vitro
[3] = target: Glucose transporter (Leishmania mexicana) (UniProt O61059); assay: ST_JUDE_LEISH: Cytotoxicity at 2uM final concentration against transgenic Leishmania Mexicana promastigotes LmGT2 that are glucose transport deficient and complemented with the L. Mexicana glucose transporter 2. Activity is measured by DNA content using SYBR green in vitro

Chain of Solute carrier family 2, facilitated glucose transporter member 1 (Homo sapiens) (P11166 whole entry): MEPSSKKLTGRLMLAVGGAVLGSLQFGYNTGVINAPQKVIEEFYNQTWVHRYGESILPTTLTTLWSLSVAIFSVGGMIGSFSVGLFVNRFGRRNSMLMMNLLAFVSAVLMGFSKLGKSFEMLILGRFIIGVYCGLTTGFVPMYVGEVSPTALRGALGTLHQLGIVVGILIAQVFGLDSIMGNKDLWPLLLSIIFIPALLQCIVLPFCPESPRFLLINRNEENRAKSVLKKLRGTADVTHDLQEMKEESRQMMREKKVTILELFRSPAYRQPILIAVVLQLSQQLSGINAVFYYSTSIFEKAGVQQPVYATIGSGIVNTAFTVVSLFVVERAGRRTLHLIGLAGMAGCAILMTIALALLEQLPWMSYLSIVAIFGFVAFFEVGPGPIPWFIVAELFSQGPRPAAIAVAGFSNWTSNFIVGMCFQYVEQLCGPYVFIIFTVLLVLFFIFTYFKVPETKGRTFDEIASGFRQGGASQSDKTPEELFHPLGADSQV

| Compound | inhibition [1] [%] | inhibition [2] [%] | inhibition [3] [%] |
| --- | --- | --- | --- |
| O=c1cc(NCCCNCc2ccccc2-c2ccccc2)[nH]c2ccccc12 | 2.76 | 3.22 | 1.59 |
| C=C(NC(=O)C1CCCCC1)C(=O)OC | -0.71 | 2.29 | 0.41 |
| Cc1cc(N[C@@H](Cc2ccccc2)C(=O)NCc2cccs2)nc(NCCc2ccccc2)n1 | 2.96 | 2.94 | -1.2 |
| CC(=O)Nc1ccc2[nH]cc(C3CCN(CCC4CCN(C(=O)/C=C/c5ccc(Cl)c(Cl)c5)CC4)CC3)c2n1 | 0.57 | 0.67 | -1.33 |
| COc1ccccc1N1CCN(C(C(=O)NCc2ccc3c(c2)OCO3)c2ccc3c(c2)OCCCO3)CC1 (stereo unspecified) | 1.2 | 1.04 | 3.62 |
| O=C(CN1CCCCC1)Nc1ccc(Nc2nccc(NCC(O)c3ccccc3)n2)cc1 (stereo unspecified) | 11.7 | 9.59 | 7.17 |
| Cc1cc(N[C@@H](CC(C)C)C(=O)NCCCOC(C)C)nc(NCCc2ccc(F)cc2)n1 | 2.71 | 1.92 | 0.62 |
| Cc1ccc(Cn2nc(Cl)c(N3CCNCC3)cc2=O)cc1NC(=O)Nc1ccc(-c2ccccc2)cc1 | 1.36 | 5.15 | 6.75 |
| CS(=O)(=O)Cc1ccc(Nc2nccc(-c3c(-c4cccc(NC(=O)c5c(F)cccc5F)c4)nn4ccccc34)n2)cc1 | 38.6 | 18.8 | 9.09 |
| COc1ccc(NC(=O)C2c3ccccc3C(=O)N(C3CCCC3)C2c2cccs2)cc1OC (stereo unspecified) | 2.85 | 5.65 | 0.45 |
| Cc1cc(CN2CC[C@H](NC(=O)c3ccc(Cl)c(Cl)c3)C2)ccc1OCCN1CCCC1 | -1.05 | 1.81 | -2.1 |
| CCCCCCn1c(Sc2ccc(C#N)c([N+](=O)[O-])c2)nnc1-c1cc(OC)cc(OC)c1 | 5.8 | 6.04 | 4.53 |
| Cc1cccc(N2C(N)=NC(N)=NC2(C)C)c1C | 0.74 | 1.41 | 1.09 |
| CS(=O)(=O)c1ccc(CNCc2ccc(-c3cccc(-c4nc5cc(C(F)(F)F)ccc5[nH]4)c3)cc2)cc1 | 3.2 | 3.79 | 1.5 |
| CN1CCN(S(=O)(=O)c2cccc(Nc3nccc(N(C)c4ccc5c(c4)nc(NC(=O)c4cccs4)n5C)n3)c2)CC1 | -0.55 | 0.27 | 1.49 |
| Cc1ccc(Cn2cnc3cc(C(=O)Nc4ccc(-c5ccc(CN(C)C)cc5)cc4)ccc3c2=O)o1 | 5.55 | 2.88 | 3.84 |

| Compound | inhibition [1] [%] | inhibition [2] [%] | inhibition [3] [%] |
| --- | --- | --- | --- |
| CCc1ccc(C2CCN(CCCCNC(=O)c3ccc(NC(=O)c4ccc(Cl)cc4)cc3)CC2)c(OC(C)=O)c1 | 3.29 | 3.47 | 3.54 |
| Cc1cc(=NN=Cc2cccc(F)c2)c2cccc(C)c2[nH]1 | 2.24 | 3.31 | 0.78 |
| COc1ccc2ncc(F)c(CCN3CC(O)C(CNCc4ccc5c(c4)OCCO5)C3)c2n1 (stereo unspecified) | 6.54 | 4.38 | -0.93 |
| C(=N\Nc1nccc2sc(-c3cccnc3)cc12)/c1ccncc1 | 5.3 | 5.29 | 1.98 |
| CCc1ccc(NC(=O)c2ccc(CN3CCCN(Cc4ccc(C)s4)CC3)cc2)cc1 | 3.79 | 5.06 | 2.95 |
| CCN(CCNc1nc(NCCc2cnc[nH]2)nc(N(CCC#N)Cc2ccccc2)n1)c1cccc(C)c1 | 12.1 | 12.8 | 6.78 |
| O=C(Nc1cccc(Cl)c1Cl)NC1CCN(Cc2cccc(O)c2)CC1 | 3.63 | 2.13 | 2.32 |
| O=C(NCC1CCN(Cc2ccc(F)cc2)C1)c1cc(-c2cccc(C(F)(F)F)c2)cs1 (stereo unspecified) | -0.31 | -1.16 | -6.61 |
| CCn1c(-c2nonc2N)nc2c(-c3cccc(NC(=O)NC45CC6CC(CC(C6)C4)C5)c3)ncc(OCCCN)c21 | 2.53 | 1.83 | 2.53 |
| Cc1cc(Cl)ccc1N(Cc1ccccc1)c1ccnc(Cl)n1 | 1.11 | 1.68 | 0.11 |
| Cc1ccc(NC(=O)c2cc(S(=O)(=O)NC(C)(C)C)ccc2C)nc1 | 0.04 | 0.34 | 2.32 |
| Cc1nc(-c2nc(NCc3ccccn3)ncc2-c2ccsc2)sc1C | 6.64 | 5.22 | 5.82 |
| Cc1cc(OCCCN2CCCCC2C)ccc1NC(=O)COc1ccc(Cl)cc1C(=O)c1cc(Cl)cc(C#N)c1 (stereo unspecified) | 74.2 | 78.3 | 58 |
| CCN(CC)CCNc1cc(C)nc(NC(=N)Nc2ccc(Cl)cc2)n1 | 6 | 6.42 | 5.89 |
| O=C(Nc1cccc(CN2CCN(Cc3ccc(O)cc3)CC2)c1)c1ccc(-c2ccccc2)cc1 | 4.37 | 2.25 | -3.36 |
| CCCCCCNC(=O)C1Cc2c([nH]c3cc(Cl)ccc23)C2(CCN(Cc3ccccc3)CC2)N1 (stereo unspecified) | 7.27 | 5.97 | 5.18 |
